Measured values taken from PubChem BioAssay (EPA / NIEHS).
Several values for one entry are separate records, joined by “and”; a condition that tells them apart may be missing. Identical values can stand only once. Results filed as inconclusive are left out. Activity calls are given as the source filed them. How the source made its calls: active means hit-call score of the fitted dose curve at least 0.9, where 1 is the maximum; inconclusive means response in the unintended direction; inactive means score below 0.9.

What follows are compounds tested against Glucocorticoid receptor (Homo sapiens) (UniProt P04150) (assay: NVS_NR_hGR: NovaScreen (NVS) Nuclear Receptor Binding Assay for human Glucocorticoid Receptor (GR) (AID 2283363)).
Chain of Glucocorticoid receptor (Homo sapiens) (P04150 whole entry, looked up): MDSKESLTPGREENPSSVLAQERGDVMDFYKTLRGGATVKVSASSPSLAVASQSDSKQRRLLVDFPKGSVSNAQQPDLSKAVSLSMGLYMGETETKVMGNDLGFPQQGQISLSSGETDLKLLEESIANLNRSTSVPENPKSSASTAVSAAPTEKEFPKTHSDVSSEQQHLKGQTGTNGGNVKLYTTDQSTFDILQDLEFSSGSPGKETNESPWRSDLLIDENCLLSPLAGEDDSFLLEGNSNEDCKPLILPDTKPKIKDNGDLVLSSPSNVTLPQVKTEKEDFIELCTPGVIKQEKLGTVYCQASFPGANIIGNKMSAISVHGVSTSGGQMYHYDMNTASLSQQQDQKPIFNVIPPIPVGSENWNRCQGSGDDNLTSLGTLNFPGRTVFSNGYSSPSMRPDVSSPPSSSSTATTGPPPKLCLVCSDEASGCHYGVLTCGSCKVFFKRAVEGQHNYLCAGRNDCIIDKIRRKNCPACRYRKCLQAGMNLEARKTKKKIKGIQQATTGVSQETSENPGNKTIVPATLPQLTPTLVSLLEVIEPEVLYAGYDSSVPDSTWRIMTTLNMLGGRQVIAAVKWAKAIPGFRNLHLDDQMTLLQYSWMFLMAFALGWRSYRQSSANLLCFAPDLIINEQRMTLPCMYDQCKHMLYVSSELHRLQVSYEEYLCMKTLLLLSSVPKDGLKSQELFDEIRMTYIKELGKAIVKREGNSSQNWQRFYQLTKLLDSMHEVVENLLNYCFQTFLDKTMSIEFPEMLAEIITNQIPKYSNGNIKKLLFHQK
Procedure: NVS_NR_hGR is a biochemical, single-readout assay that uses extracted gene-proteins in a cell-free assay. Measurements were taken 16 hours after chemical dosing in a 96-well plate.NVS_NR_hGR is one of one assay component(s) measured or calculated from the NVS_NR_hGR assay. It is designed to make measurements of radioligand binding, a form of binding reporter, as detected with scintillation counting signals by Filter-based radiodetection technology.Data from the assay component NVS_NR_hGR was analyzed into 1 assay endpoint. This assay endpoint, NVS_NR_hGR, was analyzed in the positive analysis fitting direction relative to DMSO as the negative control and baseline of activity. Using a type of binding reporter, loss-of-signal activity can be used to understand changes in the binding as they relate to the gene NR3C1. Furthermore, this assay endpoint can be referred to as a primary readout, because the performed assay has only produced 1 assay endpoint. To generalize the intended target to other relatable targets, this assay endpoint is annotated to the nuclear receptor intended target family, where the subfamily is steroidal.
Binding assays used specific radioligands (tritiated, iodinated) with non-radioactive competitive displacement ligands in agonist or antagonist protocols (as indicated) and various reference compounds and inhibitors to titrate specific binding to receptors and transporters. Most enzyme assays (CYPs, kinases, phosphatases, proteases, HDACs) used recombinant protein and specific substrates (fluorescence mostly, some colorimetric and radioactive) and inhibitors, followed by a biochemical separation of substrate and product. All assays for the biochemical HTS were initially run in duplicate at a single concentration (10 uM for CYP450 assays and 25 uM for all others). […] Each assay was run with positive and negative controls, and concurrent controls on every plate. The follow-up (secondary) screen tested active chemical-pairs in concentration series, as well as a few additional assays not tested in the primary screen, some selected negative inactives, and several cases re-run in the concentration series for confirmatory purposes.

Row | SMILES | AC50 | outcome
1 | Clc1ccc(COC(Cn2ccnc2)c2ccc(Cl)cc2Cl)cc1 (stereo unspecified) | 2.3 µM (active) | 
2 | Cn1sc(Cl)cc1=O |  | inactive
3 | CC(C)(C)CC(C)(C)c1ccc(O)cc1 | 4.67 µM (active) and 15.9 µM (active) and 7.33 µM (active) | 
4 | CC(C)C1CCC(Cc2ccc(Cl)cc2)C1(O)Cn1cncn1 (stereo unspecified) | 5.7 µM (active) | 
5 | CC(C)(c1ccc(OCC2CO2)cc1)c1ccc(OCC2CO2)cc1 (stereo unspecified) |  | inactive
6 | C=C(C)C(=O)[O][Sn]([CH2]CCC)([CH2]CCC)[CH2]CCC | 1.15 µM (active) | 
7 | CC(C)(OO)c1ccccc1 |  | inactive
8 | Clc1ccc(C2(Cn3cncn3)CC(Br)CO2)c(Cl)c1 (stereo unspecified) | 6.23 µM (active) | 
9 | O=C1C2(Cl)C3(Cl)C4(Cl)C(Cl)(Cl)C5(Cl)C3(Cl)C1(Cl)C5(Cl)C24Cl (stereo unspecified) | 841 nM (active) and 992 nM (active) and 186 nM (active) | 

The compounds below were run against Nuclear receptor subfamily 1 group I member 2 (Homo sapiens) (UniProt O75469) (assay: NVS_NR_hPXR: NovaScreen (NVS) Nuclear Receptor Binding Assay for human Pregnane X Receptor (PXR) (AID 2283365);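 further: a drop in FRET signal versus DMSO baseline means the compound binds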).
Chain of Nuclear receptor subfamily 1 group I member 2 (Homo sapiens) (O75469 whole entry, looked up): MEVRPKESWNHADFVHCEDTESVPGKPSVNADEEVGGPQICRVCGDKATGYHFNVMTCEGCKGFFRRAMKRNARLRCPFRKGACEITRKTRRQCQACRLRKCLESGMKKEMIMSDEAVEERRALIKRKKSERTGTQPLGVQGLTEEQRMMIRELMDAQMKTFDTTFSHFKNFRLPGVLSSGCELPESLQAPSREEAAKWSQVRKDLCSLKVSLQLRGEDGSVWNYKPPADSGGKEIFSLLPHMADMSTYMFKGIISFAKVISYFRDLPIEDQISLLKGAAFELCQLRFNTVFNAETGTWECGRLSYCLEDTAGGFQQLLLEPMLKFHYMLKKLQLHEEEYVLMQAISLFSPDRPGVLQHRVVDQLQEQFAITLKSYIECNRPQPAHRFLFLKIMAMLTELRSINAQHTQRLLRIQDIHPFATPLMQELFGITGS
In short: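 Cell-free binding assay with extracted human PXR protein, read by TR-FRET 2 h after dosing; loss of signal relative to DMSO baseline indicates binding. Primary screen at 25 uM in duplicate, actives retested in concentration series.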

Row | SMILES | outcome | AC50
10 | OCc1ccco1 | inactive | 
11 | C=CC#N | inactive | 
12 | Clc1ccc(COC(Cn2ccnc2)c2ccc(Cl)cc2Cl)cc1 (stereo unspecified) |  | 9.83 µM (active)
13 | CCOP(=S)(OCC)Oc1nc(Cl)c(Cl)cc1Cl | inactive | 
14 | Cc1ccccc1N | inactive | 
15 | CC1(C)CCC(Cc2ccc(Cl)cc2)C1(O)Cn1cncn1 (stereo unspecified) | inactive | 
16 | C[C@]12CCC(=O)C[C@@H]1CC[C@@H]1[C@@H]2CC[C@]2(C)[C@@H](O)CC[C@@H]12 | inactive | 
17 | C[C@@H]1C[C@@H]([C@H](O)CC2CC(=O)NC(=O)C2)C(=O)[C@@H](C)C1 | inactive | 
18 | CC(C#N)CCC#N (stereo unspecified) | inactive | 
19 | C[C@H]1CCCC(=O)CCC/C=C/c2cc(O)cc(O)c2C(=O)O1 |  | 0.969 µM (active)
20 | NNC(=S)NN | inactive | 
21 | C[C@]12CC[C@H](O)CC1=CC[C@@H]1[C@@H]2CC[C@]2(C)C(=O)CC[C@@H]12 | inactive | 
22 | CC12CC1(C)C(=O)N(c1cc(Cl)cc(Cl)c1)C2=O (stereo unspecified) | inactive | 
23 | COP(=O)(OC)O/C(=C\Cl)c1cc(Cl)c(Cl)cc1Cl |  | 25 µM (active)
24 | CC(=O)[O][Hg][c]1ccccc1 |  | 5.37 µM (active)
25 | CC(C)C1CCC(Cc2ccc(Cl)cc2)C1(O)Cn1cncn1 (stereo unspecified) |  | 15.5 µM (active)
26 | C=C(C)C(=O)[O][Sn]([CH2]CCC)([CH2]CCC)[CH2]CCC | inactive | 
27 | CC1(C)Cc2cccc(O)c2O1 | inactive | 
28 | Fc1ccc(C2(Cn3cncn3)OC2c2ccccc2Cl)cc1 (stereo unspecified) | inactive | 
29 | [O-][Cl+2]([O-])O | inactive | 
30 | Cc1ccccc1C(=O)Nc1cccc(OC(C)C)c1 |  | 7.03 µM (active)
31 | Oc1cccc2cccnc12 | inactive | 
32 | Clc1ccc(C2(Cn3cncn3)CC(Br)CO2)c(Cl)c1 (stereo unspecified) |  | 19.8 µM (active)
33 | O=C(Nc1ccc2[nH]ccc2c1)c1cc2cc(F)ccc2n1Cc1cccc(F)c1 | inactive | 
34 | C1CCC(NC2CCCCC2)CC1 | inactive | 
35 | O=C1C2(Cl)C3(Cl)C4(Cl)C(Cl)(Cl)C5(Cl)C3(Cl)C1(Cl)C5(Cl)C24Cl (stereo unspecified) | inactive | 
36 | COc1cc(OC)nc(NC(=O)NS(=O)(=O)c2ncccc2C(=O)N(C)C)n1 | inactive | 
